Data from PubChem BioAssay (NCATS).
Records with an inconclusive call do not appear. Entries that show only a call come without a potency. Unmarked numbers belong to inactive results. Calls of active or inactive are those of the source. Calls follow the shape of the dose curve; as a rule, active = well fitted cell-killing curve with a large enough effect; inconclusive = small, poorly fitted or top-dose-only effect, or effect the other way; inactive = no such curve, though single readings can be large or run the other way.

Experiments:
[1] = Viability qHTS for spleen associated tyrosine kinase inhibitor (SYKi) naive MV4-11 cells (AID 1963823); also: nearly all actives have a fitted effect of over 40% in size
How it was run: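 In this viability screen, compounds acted on SYK inhibitor naive MV4-11 cells for three days (72 hr, 37 C). Remaining viable cells were measured by CellTiter-Glo luminescence following a 10 min room-temperature development.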

[2] = Viability qHTS for spleen associated tyrosine kinase inhibitor (SYKi) drug resistant MV4-11 cells (AID 1963824); also: nearly all actives have a fitted effect of over 35% in size
How it was run: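 CellTiter-Glo luminescence, read 10 min after reagent addition, reports viability after a 72 hr compound exposure. Cells are an MV4-11 line made resistant to SYK inhibition, seeded at 500 per well onto compound-containing plates.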
Potency is read from the fitted curve at half-maximal effect.

Row | SMILES | Potency [1] | Potency [2] | viability (% of control) [1] | viability, % of control [2]
1 | CC(C)(F)CC(NC(c1ccc(-c2ccc(S(C)(=O)=O)cc2)cc1)C(F)(F)F)C(=O)NC1(C#N)CC1 (stereo unspecified) | inactive | 3.66 µM (active) |  | 
2 | CCc1c(Cl)c(O)c(Cl)c(O)c1C(=O)O[C@H]1[C@H](O)[C@H](OC)[C@H](OC/C2=C\C=C\C[C@H](O)/C(C)=C\[C@H](CC)[C@@H](O[C@@H]3OC(C)(C)[C@@H](OC(=O)C(C)C)[C@H](O)[C@@H]3O)/C(C)=C/C(C)=C/C[C@@H]([C@@H](C)O)OC2=O)O[C@@H]1C | 7.09 µM (active) | 3.99 µM (active) |  | 
3 | COc1ccc(/C=C/C(=O)O[C@@H]2[C@@H](O)[C@@H](O)[C@H](O[C@H]3[C@@H]4C=CO[C@@H](O[C@@H]5O[C@H](CO)[C@@H](O)[C@H](O)[C@H]5O)[C@@H]4[C@@]4(CO)O[C@@H]34)O[C@H]2C)cc1 | inactive | inactive |  | 
4 | C[C@@H]1CC[C@]2(C(=O)O[C@@H]3O[C@H](CO)[C@@H](O)[C@H](O)[C@H]3O)CC[C@]3(C)C(=CCC4[C@@]5(C)C[C@@H](O)[C@H](O)C(C)(C)C5CC[C@]43C)C2[C@]1(C)O (stereo partly specified) | inactive | inactive |  | 
5 | C=C1[C@H]2[C@H](O[C@@H]3O[C@H](COC(=O)/C=C/c4cc(OC)c(O)c(OC)c4)[C@@H](O)[C@H](O)[C@H]3O)OC=C(C(=O)O)[C@H]2C[C@@H]1O | inactive | inactive |  | 
6 | COC(=O)CC1CC(c2ccc(O)cc2)=NO1 (stereo unspecified) | inactive | inactive |  | 
7 | NC1CCC(Nc2cc(-c3cccc(NCc4cccc(F)c4)n3)c(Cl)cn2)CC1 (stereo unspecified) | 0.146 µM (active) | 0.116 µM (active) |  | 
8 | Cc1cc(C)cc(C(=O)NOCCCCCC(=O)NO)c1 | 0.92 µM (active) | 0.58 µM (active) |  | 
9 | C/C=C/C=C/[C@@H]1O[C@](O)([C@H](CC)C(=O)NC/C=C/C=C(\C)[C@@H](OC)[C@@H](C)C2OC(/C=C/C=C/C=C(\C)C(=O)c3c(O)cc[nH]c3=O)[C@H](O)[C@@H]2O)[C@H](O)[C@H](O)C1(C)C (stereo partly specified) | inactive | 0.243 µM (active) |  | 
10 | CC(=O)NC(Cc1ccccc1)C(=O)NC(C(=O)O)C(C)C (stereo unspecified) | inactive | inactive |  | 
11 | Cc1cccc(Nc2cc(Cl)nc(SCC(=O)O)n2)c1C | inactive | inactive |  | 
12 | C[C@@H]1O[C@@H](O[C@H]2[C@H](O[C@H]3[C@H](O[C@H]4CC[C@@]5(C)C(CC[C@]6(C)C5CC=C5[C@@H]7CC(C)(C(=O)O)C[C@@H](O)[C@]7(C)CC[C@]56C)[C@@]4(C)CO)O[C@H](C(=O)O)[C@@H](O)[C@@H]3O)O[C@H](CO)[C@H](O)[C@@H]2O)[C@H](O)[C@H](O)[C@H]1O (stereo partly specified) |  |  | 58.7% [at 9.25 µM] | 77.5% [at 9.25 µM]
13 | O=C(O)CCc1cc2ccoc2cc1O[C@@H]1O[C@H](CO)[C@@H](O)[C@H](O)[C@H]1O | inactive | inactive |  | 
14 | O=C(Cc1ccccc1)OC[C@H]1O[C@H](O[C@H]2O[C@H](CO)[C@@H](O)[C@H](O)[C@H]2O)[C@H](O)[C@@H](O)[C@@H]1O | inactive | inactive |  | 
15 | CC1CCC2(C(=O)OC3OC(CO)C(O)C(O)C3O)CCC3(C)C(=CCC4C5(C)CCC(O)C(C)(CO)C5CCC43C)C2C1(C)O (stereo unspecified) | inactive | inactive |  | 
16 | C=CC(C)(O)CC/C=C(\C)C(=O)O[C@@H]1[C@@H](O)[C@H](OC(C)(C=C)CC/C=C(\C)C(=O)O)O[C@H](CO)[C@H]1OC(=O)/C(C)=C/CCC(C)(O)C=C (stereo partly specified) | inactive | inactive |  | 
17 | CC1OC(OC2C(C)OC(OC3C(OC(=O)C45CCC(C)(C)CC4C4=CCC6C7(C)CCC(OC8OC(C(=O)O)C(O)C(O)C8OC8OC(CO)C(O)C(OC9OC(C)C(O)C(O)C9O)C8O)C(C)(CO)C7CCC6(C)C4(C)CC5)OC(CO)C(O)C3O)C(O)C2O)C(O)C(O)C1O (stereo unspecified) |  |  | 89.1% [at 9.25 µM] | 97% [at 9.25 µM]
18 | C/C(=C\CO)CC/C=C(\C)C(=O)O[C@H]1[C@H](OC2OC=C(C(=O)O)C3CCC(C)(O)C23)O[C@H](CO)[C@@H](O)[C@@H]1O (stereo partly specified) | inactive | inactive |  | 
19 | CC1(C)CCC2(C(=O)O)C(O)CC3(C)C(=CCC4C5(C)CCC(OC6OC(CO)C(O)C(O)C6OC6OC(CO)C(O)C(O)C6OC6OCC(O)(CO)C6O)C(C)(C)C5CCC43C)C2C1 (stereo unspecified) |  |  | 68.6% [at 9.25 µM] | 84.8% [at 9.25 µM]
20 | CC(C)=CCCC1(C)/C=C/C(OC(=O)C=C(C)C)C(C)(O)/C=C/C(=O)/C(CO)=C\C1 (stereo unspecified) | 1.59 µM (active) | 2.52 µM (active) |  | 
21 | CC(C)CC(=O)O[C@@H]1OC=C(CO[C@@H]2O[C@H](CO)[C@@H](O)[C@H](O)[C@H]2O)[C@H]2[C@@H]3O[C@H]3[C@@](O)(CO)[C@@H]12 | inactive | inactive |  | 
22 | O=C(/C=C/c1ccccc1)OC[C@H]1O[C@@H](OC(=O)c2cc(O)c(O)c(O)c2)[C@H](O)[C@@H](O)[C@@H]1O | inactive | inactive |  | 

Row | SMILES | Potency [1] | Potency [2] | viability (% of control) [1] | viability, % of control [2]
23 | CC/C=C\[C@H](O)[C@H](O)C1=C(C)C(=O)[C@]2(O1)C(=O)N[C@@](O)(C(=O)c1ccccc1)[C@@H]2O | inactive | inactive |  | 
24 | NC[C@@H]1O[C@@H](O[C@@H]2[C@@H](O[C@@H]3O[C@H](CO)[C@@H](O)[C@H]3O)[C@H](O)[C@@H](N)C[C@H]2N)[C@@H](N)[C@H](O)[C@H]1O |  |  | 88.1% [at 9.25 µM] | 93.2% [at 9.25 µM]
25 | CC(C)CCNC(=O)[C@H](CC(C)C)NC(=O)[C@H]1O[C@@H]1C(=O)O | inactive | inactive |  | 
26 | CC(C)=CCC[C@](C)(O[C@@H]1O[C@H](CO[C@@H]2O[C@@H](CO)[C@H](O)[C@H]2O[C@@H]2OC[C@@H](O)[C@H](O)[C@H]2O)[C@@H](O)[C@H](O)[C@H]1O)[C@H]1CC[C@]2(C)[C@@H]1[C@H](O)CC1[C@@]3(C)CC[C@H](O[C@@H]4O[C@H](CO)[C@@H](O)[C@H](O)[C@H]4O[C@@H]4O[C@H](CO)[C@@H](O)[C@H](O)[C@H]4O)C(C)(C)C3CC[C@]12C (stereo partly specified) |  |  | 94.1% [at 9.25 µM] | 92.9% [at 9.25 µM]
27 | O=C(/C=C/c1ccc(O)cc1)O[C@H]1[C@@H]2C=CO[C@@H](O[C@@H]3O[C@H](CO)[C@@H](O)[C@H](O)[C@H]3O)[C@@H]2[C@@]2(CO)O[C@@H]12 | inactive | inactive |  | 
28 | O=C(NCCN1CCOCC1)c1cc2c(Oc3ccc(NC(=O)C4(C(=O)Nc5ccc(F)cc5)CC4)cc3)ccnc2[nH]1 | 0.0259 µM (active) | 0.0411 µM (active) |  | 
29 | NCc1ccc(Nc2ncc(F)c(Nc3ccccc3)n2)cc1 | 0.651 µM (active) | 1.46 µM (active) |  | 
30 | C=C(C)[C@@H](C)[C@H]1O[C@]23C[C@]4(CO2)C(CCC2[C@@]5(C)CC[C@H](O[C@@H]6OC[C@H](O)[C@H](O[C@@H]7O[C@H](CO)[C@@H](O)[C@H](O)[C@H]7O)[C@H]6O[C@@H]6O[C@@H](CO)[C@H](O)[C@H]6O)C(C)(C)C5CC[C@]24C)C3[C@@](C)(O)[C@@H]1OC(C)=O (stereo partly specified) |  |  | 73.4% [at 9.25 µM] | 92.6% [at 9.25 µM]
31 | C/C=C/C(O)C1OC(=O)CC1Nc1ccc(C(=O)O)cc1 (stereo unspecified) | inactive | inactive |  | 
32 | COC(=O)c1ccc(=O)c2nc3/c(=C/O)c(O)cc(=O)c3[nH]c12 | inactive | inactive |  | 
33 | CC(C)(O)c1ccn2c(-c3ccc(F)c(-c4ccc(F)cc4C#N)c3)cnc2c1F | 9.2 µM (active) | 8.2 µM (active) |  | 
34 | CCC(CC)C(=O)OC12C(OC(=O)C(C)C)C(C)C3(O)C(C=C(CO)CC4(O)C(=O)C(C)=CC43)C1C2(C)C (stereo unspecified) | 0.0282 µM (active) | 0.01 µM (active) |  | 
35 | CCOC(CN1C(=O)[C@](CC(=O)Nc2ccc(C)cc2)(NC(=O)Nc2ccc(C)cc2)c2ccccc21)OCC | 18.6 µM (active) | 14.8 µM (active) |  | 
36 | CC1(CO)CC[C@]2(C(=O)O[C@@H]3O[C@H](CO)[C@@H](O)[C@H](O)[C@H]3O)CC[C@]3(C)C(=CCC4[C@@]5(C)C[C@H](O)[C@H](O[C@@H]6OC[C@@H](O)[C@H](O)[C@H]6O)[C@@](C)(CO)C5CC[C@]43C)C2C1 (stereo partly specified) |  |  | 88.9% [at 9.25 µM] | 101% [at 9.25 µM]
37 | CC(C)(O)c1ccc2c(c1)C(O)CC1C(C)(C(=O)O)CCCC21C (stereo unspecified) | inactive | inactive |  | 
38 | C=C1C(=O)O[C@@H]2[C@H]1[C@H](O)C[C@]1(C)[C@@H](O)CC=C(C)[C@@H]21 | 9.2 µM (active) | 4.11 µM (active) |  | 
39 | C=C1C(=O)O[C@@H]2C[C@@]3(C)C[C@@H](O)C[C@H](C)C3=C[C@H]12 | 5.17 µM (active) | 3.66 µM (active) |  | 
40 | CC1OC(OC2C(O)C(OC3CCC4(C)C(CCC5(C)C4CC=C4C6CC(C)(COC7OC(CO)C(O)C(O)C7O)CC(O)C6(C)CCC45C)C3(C)C)OC(C(=O)O)C2O)C(O)C(O)C1OC1OCC(O)C(O)C1O (stereo unspecified) |  |  | 54% [at 9.25 µM] | 85% [at 9.25 µM]
41 | COc1ccc(/C=C\C(=O)O)c(O[C@@H]2O[C@H](CO)[C@@H](O)[C@H](O)[C@H]2O)c1 | inactive | inactive |  | 
42 | C/C=C(\C)C(=O)OC[C@H]1O[C@@H](O[C@H]2[C@@H](O[C@H]3O[C@H](COC(=O)/C(C)=C/C)[C@@H](O)[C@H](O)[C@H]3O[C@@H]3O[C@H](COC(=O)/C(C)=C/C)[C@@H](O)[C@H](OC(=O)/C(C)=C/C)[C@H]3O)O[C@H](COC(=O)/C(C)=C/C)[C@@H](O)[C@@H]2O)[C@H](O)[C@@H](O)[C@@H]1O |  |  | 68.7% [at 9.25 µM] | 65.9% [at 9.25 µM]
43 | C=C1CC23CC1(O)CCC2C1=CC2OC(=O)C(C)(C2O)C1C3C(=O)O (stereo unspecified) | inactive | inactive |  | 
